# The list is not random: actives were taken first. Their share in the collection is about 6.5%.
# Lassa entry inh: inhibitors of Lassa virus binding or cell entry. Potency, µM (doses to about 37.9 µM), inactives show at the highest dose activity change, negative = inhibition, most hits filed as inhibitors. Lassa virus pseudotype entry inhibition, cell reporter. 300,000 tested, 1.2% active; calls by dose curve; tested in HEK293 cells; further: potency means the concentration at half of the fitted maximal effect; nearly all actives have a fitted effect of over 50% in size
# FMDV antiviral: blocks foot and mouth disease virus. FMDV antiviral cell-based qHTS. Potency, µM (series often up to 57.9 µM), without a hit: at the highest dose activity change, negative = inhibition, actives largely listed as inhibitors. 410,000 tested, 1.2% active; calls by dose curve; tested in HEK293T cells; further: read-out not given here; potency means the concentration at half of the fitted maximal effect; nearly all actives have a fitted effect of over 45% in size
# VACV mCherry inh: inhibitors of vaccinia virus infection (mCherry reporter signal). AID 720579. 310,000 tested, 0.63% active. Vaccinia virus mCherry reporter infection, fluorescence. Potency, µM (doses to about 36.5 µM), for inactives: at the highest dose activity change, negative = inhibition, hits mostly inhibitors; calls by dose curve; tested in A549 cells; further: potency means the concentration at half of the fitted maximal effect; nearly all actives have a fitted effect of over 35% in size
# VACV Venus inh: vaccinia inhibition (Venus reporter). 330,000 tested, 0.46% active. Vaccinia virus Venus reporter expression, fluorescence. AID 720580. Potency, µM (titrated, usually from 36.5 µM), for inactives: at the top dose activity change, negative = inhibition, most hits filed as inhibitors; calls by dose curve; tested in A549 cells; further: potency means the concentration at half of the fitted maximal effect; nearly all actives have a fitted effect of over 30% in size
# HCMV inh: human cytomegalovirus inhibition. HFF cells, HCMV-luciferase reporter, 72 h; hits give low values. activity change, negative = inhibition, % at 57.5 µM. 410,000 tested, 4.5% active; in the data active means activity change below about -60%; inconclusive means no clear call, values can overlap the other calls; inactive means above about -39%
#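 Screen run at 2 compound doses on HFFs infected with reporter HCMV, MOI 1 PFU/cell. Luciferase activity from cell lysates at 72 h post infection gave inhibition relative to buffer-only and Salinomycin wells.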
# Marburg entry inh: blocks Marburg virus binding to or entry into cells. Marburg virus pseudotyped entry inhibition, cell reporter. Potency, µM (top dose mostly 37.8 µM), without a hit: at the highest dose activity change, negative = inhibition, most hits filed as inhibitors. 300,000 tested, 1.8% active. AID 540276; calls by dose curve; tested in HEK293 cells; further: potency means the concentration at half of the fitted maximal effect
# Active calls of the source: *; i = inactive; ? = inconclusive; · = no result shown; ! = not confirmed by another sample; [ ] = another dose, or the depositor's remark. On the % scale 0 is the no-effect control and ±100 the full control effect.
SMILES,Lassa entry inh,FMDV antiviral,VACV mCherry inh,VACV Venus inh,HCMV inh,Marburg entry inh
O=C(C1CC(=O)N(C2CCCC2)C1)N1CCC(Cc2ccccc2)CC1 (configuration not stated),0.7%,·,-23.3%,-21.1%,-65.2*,-1.3%
OCCN1CCN(CC(O)COc2ccc(C34CC5CC(CC(C5)C3)C4)cc2)CC1 (configuration not stated),?,-16.9%,-25.6%,?,-95.7*,?
COc1ccc(NC(=O)c2cccc(Oc3ccccc3)c2)cn1,?,10.6%,-6.5%,-21.2%,?,7.94µM*
O=C(COC(=O)c1ccccc1F)NCc1ccc2c(c1)OCO2,·,26.4%,·,·,-27.5,·
CC(=O)c1cc2ccccc2c2ccccc12,·,·,-11.1%,-6.5%,·,·
CC1CCC[C@H](O)CCCCCc2cc(O)cc(O)c2C(=O)O1 (some centres not stated),0.6%,35.5µM*,-10.4%,-25.9%,?,-29.2%
Cc1ccc(/C=N/NC(=O)c2c[nH]c3ccccc23)s1,-18.3%,50.6%,?,?,-72.1*,?
C/C(=N\NC(=S)NCc1ccccc1)c1ccc(C)o1,?,25.6%,?,-24.8%,-106.8*,21.6%[46.1 µM]
CCOC(=O)Cc1nnc(Nc2cc(C)ccc2C)c2ccccc12,-1.2%[46.1 µM],-8.8%,-11.1%,-14.2%,-60.3*,1.2%[46.1 µM]
Cc1nc2cnc(N(C)C)nc2n(C[C@H]2CCCO2)c1=O,·,-10.5%,·,·,·,·
COc1ccc(/C=N/NC(=O)CN(c2ccc(OC)cc2)S(=O)(=O)c2ccccc2)cc1,·,1.7%,·,·,-15.9,·
COc1cc(Nc2c3c(nc4ccccc24)CCC3)cc(OC)c1OC,-21.0%,-15.2%,?,?,-74.5*,?
COc1ccc2nc(NC(=O)C3CCN(S(=O)(=O)c4cccs4)CC3)sc2c1,14.6µM*,14.1µM*,?,?,-96.6*,?
CC(C)(C)c1ccc(C(=O)Nc2cccnc2)cc1,·,7.1%,·,·,3.8,·
Cc1ccc(NC(=O)COC(=O)c2ccccc2-c2nc3ccccc3s2)c(C)c1,-12.0%,-24.4%,·,·,-67.6*,24.6%
c1ccc(N(c2ccccc2)c2nc(N3CCOCC3)nc(N3CCOCC3)n2)cc1,·,·,·,·,·,0.6%
O=C(/C=C/c1ccc([N+](=O)[O-])s1)N1CCN(c2ccccc2)CC1,·,-24.1%,·,·,-70.5*,·
O=C(c1cc(-c2ccccc2O)on1)N1CCCCC1,?,35.2%,-14.1%,-14.9%,44.3,?
Cc1cc(C)c(C(=O)/C=C/c2cccc3ccccc23)c(=O)[nH]1,6.31µM*,?,5.01µM*,8.91µM*,-103.5*,?
COc1ccc2c(c1)CCC1C2CC[C@@]2(C)C1CC[C@@H]2NCCCCCCN1C(=O)CCC1=O (some centres not stated),13µM*,·,·,·,·,?
COc1ccccc1NC(=O)NCC(=O)Nc1ccc(F)c(F)c1,-7.5%,-3.6%,i,-2.9%,68.7,-7.8%
C=C(C#CCCO)CCN1C=C(C(=O)OCC)C(c2ccccc2)NC1=O (configuration not stated),?,·,·,·,·,1.9%[14.2 µM]
Cc1cccc(C(=O)NC(=S)NCc2ccccc2)c1,17.8µM*,29.9%,i,-12.0%,?,14.4%
Cc1cc(C(F)(F)F)nc(SCC(=O)NC2CC3CCC2C3)n1 (configuration not stated),19.4%,-18.2%,i,-16.9%,-68.4*,2.0%
CN(CCO)C(=O)c1cn(C2CCN(Cc3cccc(C(F)(F)F)c3)CC2)nn1,·,-9.7%,-1.6%,-4.7%,·,·
SMILES,Lassa entry inh,FMDV antiviral,VACV mCherry inh,VACV Venus inh,HCMV inh,Marburg entry inh
O=C1NC(=O)N(Cc2ccc(F)cc2)C(=O)/C1=C\C=C\c1ccco1,·,28.2µM*,-11.4%,37.8%,-96.9*,·
O=C(Nc1nc2ccc(F)cc2s1)c1nc(S(=O)(=O)Cc2ccccc2)ncc1Cl,4.47µM*,28.2µM*,-28.7%,-26.4%,-106.8*,-10.0%[46.1 µM]
CN1CCc2cc3c(c4c2[C@H]1[C@H](O)c1ccccc1-4)OCO3,-23.2%,-15.6%,?,21.8%,-70.8*,-4.6%
COc1ccc(-c2nc3ccc(NC(=O)COC(C)=O)cc3c(=O)n2Cc2ccccc2)cc1COc1ccc(NC(C)=O)cc1,·,·,i,-11.2%,·,·
CCOc1ccc(N2CC(c3nc4ccccc4n3CCOc3ccccc3)CC2=O)cc1 (configuration not stated),5.3%[46.1 µM],-12.8%,-0.9%,-5.8%,7.8,?
Cc1cc(C)c2nc(C)cc(Nc3cccc(C(=O)O)c3)c2c1,3.8%[46.1 µM],-4.2%,i,-5.9%,-5.3,·
COc1ccc(CNc2ccnc(-c3ccccc3Cl)n2)c(OC)c1,·,0.0%,·,·,·,·
CCn1cc(C(=O)NCCc2ccc(Cl)cc2)c(=O)c2cc(S(=O)(=O)N3CCOCC3)ccc21,-23.2%[46.1 µM],-2.4%,-1.1%,-4.2%,4.5,-13.6%[46.1 µM]
Cc1cc2oc(C(=O)Nc3ccc(S(=O)(=O)N4CCCC(C)C4)cc3)cc(=O)c2cc1Cl (configuration not stated),?,0.0%,10.9%,-12.1%,-17.9,11.2µM*
Cc1cccc(NC(=O)c2ccc(-c3nc(CSc4ccccc4)c(C)o3)cc2)c1C,19.0%[46.1 µM],?,?,-26.3%,-6.4,·
CCCN(CCC)c1nc(-c2ccccc2F)nc2ccccc12,4.8%[46.1 µM],?,-12.5%,-3.5%,-2.2,·
C[C@H](CCC(=O)NCC(=O)O)C1CC[C@H]2[C@H]3C(C[C@H](O)[C@]12C)[C@@]1(C)CC[C@@H](O)C[C@H]1C[C@H]3O (some centres not stated),·,-4.3%,-1.1%,-18.3%,·,·
NC(=NC1CCCCC1)c1ccc(Cl)cc1,-6.3%[46.1 µM],1.41µM*,i,-13.4%,-27.1,?
NC(=O)C1CCN(CC(=O)N2N=CCC2c2ccccc2)CC1 (configuration not stated),·,1.8%,i,-7.2%,-102.7*,·
CCCS(=O)(=O)c1nc(S(=O)(=O)c2ccc(C)cc2)c(NCCCOC(C)C)s1,?,0.5%,-0.8%,-21.0%,16.0,14.7%[46.1 µM]
CCCCCc1c2c(cc(O)c1C(=O)O)OC(=O)c1c(cc(OC)cc1C(=O)CCCC)O2,·,31.6µM*!,i,0.0%,·,·
O=C(Nc1cccc(NC(=O)c2ccc(Br)o2)c1)c1ccccc1,2.6%,38.2%,-11.7%,-5.7%,-10.6,21.0%
O=C(CSc1nnc(-c2ccc(O)cc2)n1Cc1ccccc1)NNC(=O)c1ccc(Br)cc1,0.3%,-8.0%,-12.0%,-4.1%,-67.8*,15.6%
CN(Cc1ccc(Cl)c(Cl)c1)C(C(=O)NCc1ccccc1)c1ccco1 (configuration not stated),·,-16.0%,?,-5.0%,-31.9,·
COc1ccc(-c2nc3c(c(SCC(=O)Nc4cccc(O)c4)n2)Cc2c(CO)cnc(C)c2O3)cc1,?,-16.8%,-5.0%,-9.4%,-62.5*!,·
Cc1cc(C)c(-c2n[nH]c3c2C(c2ccccc2F)N(Cc2ccco2)C3=O)c(O)c1 (configuration not stated),?,-8.0%,-12.6%[7.34 µM],-9.8%[7.34 µM],-73.5*,?
CC1=CC(C)(C)NC(=S)N1c1cccc2ccccc12,-0.7%,-20.0%,·,-21.3%,-100.3*,-12.8%
COC(=O)c1ccc(NC(=O)CN(C)S(=O)(=O)c2ccc3c(c2)CCCC(=O)N3)cc1,?,31.6µM*,-11.9%,-3.7%,2.0,·
CC(=O)Nc1sc2c(c1-c1nc3ccccc3s1)CCN(C(C)C)C2,·,-10.2%,12.6µM*,10µM*,·,·
